These entries were drawn from the full list.
aSyn 5UTR act: Activators via SNCA 5'UTR binding, MLPCN; activity score, % (tested at 7.5 µM), hits read low; alpha-synuclein 5'UTR reporter, activators screen; actives 7.1% (n = 300,000); AID 1814, 2009; in the data active = activity score below about -60%
* hit, by the source's call.

SMILES	aSyn 5UTR act
O=C(N/N=C/c1ccc(O)cc1)c1cccc(N/N=C/c2ccc(O)cc2)c1	-107.7*
Cc1ccc(S(=O)(=O)[N-]c2nc3ccccc3nc2-n2cc[n+](Cc3ccccc3)c2)cc1	-97.1*
O=C(NCCC1=CCCCC1)c1cnccn1	-114.0*
Nc1c(C(=O)c2ccc(Br)cc2)oc2ccccc12	-173.7*
COCCCNC(=O)Nc1ccc(Br)cc1Cl	-72.2*
COc1cccc2c(=O)c(C(=O)NCc3cccs3)c[nH]c12	-139.3*
Cc1cc(C(=O)OCC(=O)Nc2c(F)cccc2F)c(C)n1-c1ccccc1	-103.1*
CCCNC(=O)c1oc2ccc3c(c2c1C)C=CC(C)(C)O3	-90.2*
COc1ccc(OCc2cc(C(=O)N3CCC(c4ccccc4)CC3)no2)c(Cl)c1	-63.3*
C=CCNC(=O)c1ccc(-c2nc(-c3ccccc3)cs2)cc1	-102.5*
CCOC(=O)c1c(C)[nH]c(C(=O)CSc2ccc(Cl)cc2)c1C	-129.5*
O=[N+]([O-])c1ncccc1OCc1ccc(Cl)c(Cl)c1	-121.3*
O=C(c1ccccc1)c1c(O)nc(-c2ccccc2)n(-c2ccccc2)c1=O	-67.5*
CCOC(=O)c1ccc(Nc2nc(=O)c3cccnc3s2)cc1	-133.2*
Cc1nc(-c2noc(-c3ccc(Cl)cc3)n2)c(C(F)(F)F)o1	-102.8*
CCCCn1cnc2c(oc3ccccc32)c1=O	-120.9*
CCNC(=O)COC(=O)c1[nH]c(C)c(C(=O)OC)c1C	-85.4*
Brc1ccc(-c2noc(CCc3ccccc3)n2)cc1	-84.4*
O=C(O)CCCN1C(=O)/C(=C\C(Cl)=C\c2ccccc2)SC1=S	-224.7*
CC(/C=C/c1ccccc1F)=N\NC(=O)C(C)C	-78.2*
CCOC(=O)c1ccc2nc(NC(=O)C(C)C)sc2c1	-112.6*
O=C(Nc1ccc2c(c1)nc1n2CCOC1)c1ccccc1	-80.4*
O=C(CSc1nnc(-c2cccnc2)o1)Nc1ccc(Cl)cc1	-62.4*
CC(C)(C)c1ccc(C(=O)NCC(=O)OCC(=O)Nc2nc(-c3ccc(F)cc3)cs2)cc1	-174.9*
CCCN(CCC)CCCNC(=S)Nc1ccc2nc(N3CCCC3)cc(C)c2c1	-72.3*
SMILES	aSyn 5UTR act
COc1ccc2c(c1)C(=NN)c1cc(OC)ccc1-2	-65.1*
CS(=O)(=O)c1cccc(C(=O)Nc2ccc3c(c2)OCCCO3)c1	-100.6*
O=C(CC1NCCNC1=O)Nc1ccc(Cl)c(Cl)c1 (stereo not given)	-91.7*
Cc1[nH]c2ccccc2c1-c1nc2ccccc2[nH]1	-78.5*
CCOC(=O)c1sc2nc3n(c(=O)c2c1C)CCCCC3	-213.8*
Nn1c(Nc2ccccc2)nc2ccccc21	-99.8*
CCOC(=O)c1ccc(N/C=C/C(=O)c2ccccc2)cc1	-188.3*
COc1cccc(C2N=C(c3ccccc3C)NO2)c1OC (stereo not given)	-80.2*
COc1ccc(NC(=O)c2cccn(CC=C(C)C)c2=O)cc1	-78.6*
CCN1CCCC1CNC(=O)c1ccc2c(c1)NC(=O)/C(=C\c1ccc(C)cc1)S2 (stereo not given)	74.1
CCCNC(=O)c1noc2c1CCc1cc(OC)ccc1-2	-70.8*
O=C(Nc1cc(Cl)ccc1O)c1cc(-c2ccco2)on1	-232.7*
Cn1cc(Br)c(C(=O)Nc2sc3c(c2C(N)=O)CCCC3)n1	-114.5*
COc1cccc(C2=NO[C@@H]3C(=O)N(c4ccc5c(c4)OCCO5)C(=O)[C@H]23)c1OC	-80.8*
Cc1ccc(C2=NN=C(NC(=O)CSc3nnc4c5ccccc5n(C)c4n3)SC2)cc1	-99.2*
COc1ccc2cc(C(=O)C3CCCN(C(=O)CCc4ccccn4)C3)ccc2c1 (stereo not given)	-92.6*
COc1cc(CNc2ccc3[nH]c(=O)[nH]c3c2)ccc1OCc1ccc(F)cc1	-91.2*
O=C(O)c1ccc(/C=N/Nc2ncc(Cl)cc2Cl)cc1	-71.8*
CCC(C)Nc1nc(-c2ccccn2)nc2ccccc12 (stereo not given)	68.6
CCOC(=O)CNC(=O)c1cc(-c2ccccn2)nc2c(C)c(Cl)ccc12	-65.6*
N#CC(c1ccc(Cl)cc1)c1ccc2c(C(F)(F)F)cc(C(F)(F)F)nc2n1 (stereo not given)	111.6
COCCNC(=O)c1c[nH]c2ccc(S(=O)(=O)N3CCc4ccccc43)cc2c1=O	61.2
O=C(OCc1ccccc1)c1cccc(-c2nnc(-c3ccccc3)o2)c1	-68.7*
CC(=O)c1ccc(Oc2ncnc3sccc23)cc1	-147.8*
CC(C)(C)c1cnnn1-c1ccc(NC(=O)c2ccc3c(c2)OCO3)cc1	-86.2*
SMILES	aSyn 5UTR act
COc1ccc(-n2c(C)cc(/C=C3\SC(=S)NC3=O)c2C)cc1	-152.5*
O=C(Nc1cccc([N+](=O)[O-])c1)c1ccc2ccccc2c1O	-127.7*
COCc1nnc(NC(=O)c2cccc(NC(=O)C(C)C)c2)s1	-72.7*
CCOc1ccc(C2=Nc3ccc(Br)cc3C(c3ccc(N4CCOCC4)cc3)=NN2)cc1	-66.4*
COc1ccc(-c2nsc(SCC(=O)Nc3ccc4c(c3)OCO4)n2)cc1	-109.0*
CC(C)CC(=O)Nc1ccc2c(c1)oc1ccccc12	-227.4*
Cc1nn(-c2ccc(N3CCCCC3)nn2)c(C)c1CCC(=O)Nc1ccc(F)c(F)c1	-65.6*
CCOC(=O)c1ccc2nc(C)c(CCC(C)=O)c(Cl)c2c1	-108.4*
c1ccc(-c2nnc(N3CCOCC3)nc2-c2ccccc2)cc1	-72.8*
O=C(CNC(=S)NC(=O)c1cccs1)c1ccccc1	-74.3*
C=CCn1c(SCC(=O)c2[nH]c(C)c(C(=O)OCC)c2C)nc2scc(-c3ccccc3)c2c1=O	57.2
C/C=C/c1ccc(OCCn2nnc3ccccc32)c(OC)c1	-115.0*
c1cncc(-c2nc(-c3ccc4c(c3)OCO4)cs2)c1	-117.2*
O=C(Nc1ccc(Cl)cc1)Nc1cccc2nsnc12	-125.8*
Cc1cc(C(=O)Nc2ccc(Br)cc2)cs1	-130.1*
COc1ccc(/C=C/C(=O)N2CCCc3ccccc32)cc1	-93.0*
CC(=O)c1ccc(-c2ccc(C(=O)N3CCN(c4ccc(F)cc4)CC3)o2)cc1	-73.4*
Fc1cccc(Nc2ncnc3c2cnn3-c2ccccc2)c1	-172.8*
CCS(=O)(=O)c1ccc(O)c(NC(=O)/C=C/c2ccccc2)c1	-110.0*
Cc1ccc(-c2nc3ccccc3s2)cc1S(=O)(=O)N1CCOCC1	-66.0*
COc1ccc2c(c1OC)C(=O)OC2Nc1nc(-c2cc3cc(Br)ccc3oc2=O)cs1 (stereo not given)	-220.9*
O=C(Nc1nnc(-c2ccccc2F)s1)C1CCCO1 (stereo not given)	-181.1*
Nc1c(C(=O)c2ccccc2)oc2ccc(Br)cc12	-255.8*
COc1cc(/C=N/Nc2nc(Nc3ccccc3)nc(-n3nc(C)cc3C)n2)cc(OC)c1OC	-67.6*
COc1ccc(N2C(=O)c3ccccc3NC23CCCC3)cc1	-89.8*
SMILES	aSyn 5UTR act
CCOc1cc(/C=N\Nc2nc(Nc3ccccc3)nc(N3CCOCC3)n2)ccc1OC(=O)c1ccco1	-90.9*
COc1ccc(OCc2cc(C(=O)N(C)C(C)c3ccon3)no2)c(Cl)c1 (stereo not given)	-114.8*
Cc1ccc(NC(=O)CCCc2ccccc2)nc1	-99.6*
Cc1cccc(NC(=O)c2ccc(N3CCCCC3)c([N+](=O)[O-])c2)n1	-156.9*
CCOc1ccc(NC(=O)Nc2ccc(Br)cn2)cc1	-105.5*
COc1ccc(-c2cc3nc4c(c(=O)n3[nH]2)CCC4)cc1	-158.2*
CCCSc1nsc(NC(=O)Nc2ccc(F)cc2F)n1	-129.3*
Cn1cccc1CNC(=O)Nc1ccc(Cl)c(Cl)c1	-212.1*
Cc1cc(/C=C2/NC(=O)N(c3ccccc3)C2=O)c(C)n1-c1cccnc1	-148.6*
CCN1CCN(c2ccc(NC(=O)c3ccc4c(c3)[nH]c(=O)n4Cc3ccc(F)cc3)cc2)CC1	-67.6*
O=C(N/N=C/c1cn(-c2cccs2)nc1-c1ccccc1)c1ccccc1Cl	-63.2*
CCCNc1ccc(C(=O)OCC)cc1[N+](=O)[O-]	-82.9*
CO/N=C/CC(=O)c1cnc(-c2ccc(Cl)cc2)s1	-78.6*
Cc1ccc(NC(=O)c2ccc(C(C)(C)C)cc2)cc1[N+](=O)[O-]	-159.5*
COc1cccc(C(=O)NCCC2=CCCCC2)c1OC	-117.1*
O=C(N/N=C\c1ccc([N+](=O)[O-])s1)c1cncc(Br)c1	77.2
O=C(NCC1COc2ccccc2O1)c1ccc(Cl)cc1 (stereo not given)	-92.6*
CC(C)c1cc2cc3ccc(=O)oc3cc2o1	-95.9*
C/C(N)=C(/C#N)C(=O)CSc1nnc(Nc2ccccc2)s1	-125.0*

Screening data (PubChem)
